Yeast superoxide: lowers age-related superoxide in aged yeast cells. S. cerevisiae aged cells, superoxide DHE fluorescence; active compounds read low. AID 2690. 330,000 tested, 0.18% active. superoxide response (% of plate mean), % at 10 µM;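 active means superoxide response under a set limit, about three screen SD below normal, cut at about 65% in these data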;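 further: yeast aged for seven days with compound at 30 °C before DHE staining; 100% = average MFI of all compound-treated wells on the plate with controls excluded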
A3A deaminase: human APOBEC3A DNA deaminase inhibition. recombinant A3A, FAM/TAMRA ssDNA deamination fluorescence. inhibition, % at 20 µM. 330,000 tested, 0.41% active. AID 493011;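 active means at least 40% inhibition at 20 µM here, with at most 30% in a related deaminase screen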;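 further: plate controls were A3A with DMSO for no effect and wells lacking A3A enzyme for full effect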
Target sequence (P31941 whole entry, looked up): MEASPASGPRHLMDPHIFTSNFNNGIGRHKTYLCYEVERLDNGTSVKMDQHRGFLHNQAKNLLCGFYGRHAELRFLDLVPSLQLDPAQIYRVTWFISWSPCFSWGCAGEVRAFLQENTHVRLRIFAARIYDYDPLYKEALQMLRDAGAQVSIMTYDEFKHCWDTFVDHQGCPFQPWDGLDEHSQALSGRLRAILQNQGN
APOBEC3G inh: blocks human APOBEC3G single-stranded DNA deamination. recombinant A3G, ssDNA deamination FAM/TAMRA fluorescence. inhibition, % at 20 µM. 330,000 tested, 0.28% active. AID 493012;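 active means inhibition of at least 40% at 20 µM, with no more than 30% in the related APOBEC3A deaminase screen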;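 further: plate controls were DMSO wells with A3G for no effect and wells lacking A3G enzyme for full effect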
Target sequence (Q9HC16 whole entry, looked up): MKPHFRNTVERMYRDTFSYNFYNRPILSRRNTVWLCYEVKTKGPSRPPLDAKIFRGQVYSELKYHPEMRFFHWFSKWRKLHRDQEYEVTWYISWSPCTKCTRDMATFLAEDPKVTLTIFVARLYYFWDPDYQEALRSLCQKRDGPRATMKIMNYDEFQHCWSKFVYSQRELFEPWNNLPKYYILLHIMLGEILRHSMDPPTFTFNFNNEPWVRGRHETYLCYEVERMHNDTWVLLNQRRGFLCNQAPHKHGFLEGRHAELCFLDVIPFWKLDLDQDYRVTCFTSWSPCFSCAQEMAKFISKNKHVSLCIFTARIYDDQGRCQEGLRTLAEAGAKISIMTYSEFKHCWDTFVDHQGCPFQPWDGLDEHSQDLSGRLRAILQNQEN
PfM18AAP inh: PfM18AAP enzyme inhibition; recombinant PfM18AAP, H-Glu-NHMec fluorogenic cleavage; inhibition, % at 7.35 µM; 290,000 tested, 1.2% active; AID 1822;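 active means inhibition above the campaign mean inhibition over all tested compounds plus 3 SD, cut at about 28% in these data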;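 further: 0% = plate median of test compound wells and 100% = 2 mM ZnCl2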
PfGluPho inh: PfG6PD (Plasmodium falciparum) enzyme inhibition | PfGluPho enzyme, NADPH resazurin-diaphorase fluorescence | inhibition, % at 20 µM | 350,000 tested, 0.78% active;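 active means inhibition reaching at least a set limit at 20 µM in the primary screen, cut at about 59% in these data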;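 further: 0% = DMSO wells with substrate and 100% = DMSO wells lacking glucose-6-phosphate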
CR mimetic CP: yeast aging superoxide inhibition, cherry pick confirmation; shares compounds with Yeast superoxide; S. cerevisiae aging, superoxide DHE fluorescence; active compounds read low; superoxide response (% of plate), % at 10 µM; 850 tested, 1% active; AID 434994;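 active means superoxide signal below 65% of the plate average of sample wells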;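 further: cells aged with compound for 7 days at 30 degrees C before staining; 100% equals mean DHE fluorescence of all compound wells on the plate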
DHE fluor count: compound alters DHE oxidation or fluorescence in yeast | S. cerevisiae BY4741, flow cytometry; active compounds read low | 850 tested, under 10 active | fluorescence response, % at 10 µM | shares compounds with Yeast superoxide;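 active means fluorescence response below 15%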;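 further: percent of the mean fluorescence averaged over all compound wells on the plate; lower means stronger quenching of DHE signal or ROS scavenging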
The depositor's hits bear a star; . = no result shown. A selection: hits, their analogues and other compounds. The true share with any hit is near 2.4%.

SMILES	Yeast superoxide	A3A deaminase	APOBEC3G inh	PfM18AAP inh	PfGluPho inh	CR mimetic CP	DHE fluor count
Cc1ccc(-c2nnc(SCC(=O)Nc3cccnc3Cl)n2N)cc1	97	-2	-8	.	-10	.	.
Cc1cc(Cn2nc(-c3ccccc3)cc2C(=O)NCC2CC2)on1	104	-5	-11	.	1	.	.
COc1cc(C(=O)N2CCN(C(=O)c3cc(-c4ccccc4)n[nH]3)CC2)cc(OC)c1OC	63*	2	-1	-2	10	97	89
C=CCN1C(=O)/C(=C\C=C2\N(C)c3ccccc3C2(C)C)SC1=S	57*	-41	-143	-11	3	99	112
COc1ccc(S(=O)(=O)Nc2noc3ccccc23)cc1OC	54*	-5	11	-12	-12	83	97
CC(=O)c1ccccc1OCc1ccc(S(=O)(=O)Cc2ccccc2)cc1	100	-4	-10	3	16	.	.
CC(C)(C)NC(=O)c1cccc2c1-c1ccccc1C2=O	42*	-6	-11	10	2	103	111
COc1ccc(CNC(=O)C2CCN(S(=O)(=O)N3CCC4(CC3)OCCO4)CC2)c(OC)c1	63*	-5	-5	0	14	112	132
O=C(OCC1OC(n2cc(Br)c(=O)[nH]c2=O)C(Br)C1O)c1ccccc1 (stereo unspecified)	98	-3	-7	5	13	.	.
CC(=O)Nc1ccc2nc(NC(=O)COc3ccccc3Cl)sc2c1	114	-2	-4	4	4	.	.
COC(=O)N1c2ccccc2C=Cc2ccccc21	97	-8	-7	6	-5	.	.
O=c1cc2c(nn1Cc1ccc(F)cc1)-c1ccccc1CC2	59*	0	-6	8	-24	97	88
COC(=O)C1C(=O)C=C(Nc2ccc(F)cc2)CC1c1ccc(OC)cc1 (stereo unspecified)	65*	-2	-5	-4	1	113	105
CCc1c(C)nc2cc(-c3ccc(Cl)cc3)[nH]n2c1=O	92	-6	-5	4	3	99	97
COc1c(O)cc2oc(-c3ccc(O)cc3)cc(=O)c2c1O	101	-1	-4	.	7	.	.
Cn1c(=O)c2[nH]c(-c3cccnc3)nc2n(C)c1=O	58*	-4	-7	1	2	91	92
N#C/C(=N\Nc1c(Cl)cccc1Cl)C(=O)NN	94	-2	-4	11	-22	110	119
COc1ccc(-c2c(C(=O)O)nc3ccccc3c2C(=O)O)cc1	62*	0	-6	-1	55	110	99
C/C=C(/C)C(=O)Nc1cccc(C2=NOC3(C2)C[C@H](C(N)=O)N(C(=O)c2ccc(Cl)cc2)C3)c1 (stereo partly specified)	100	-3	-7	.	-14	.	.
O=c1cc2c(nn1Cc1ccccc1)-c1ccccc1CC2	103	0	-4	-4	-8	.	.
O=c1c(C(c2ccc(O)cc2)c2c(O)nc3n(c2=O)CCS3)c(O)nc2n1CCS2	99	15	4	1	8	.	.
O=C(CN1c2cccc3cccc(c23)S1(=O)=O)Nc1ccc(F)c(F)c1F	100	3	2	.	-2	.	.
Cc1nc2cc(-c3ccc(F)cc3)[nH]n2c(=O)c1C	95	-8	-6	3	24	108	94
COCCCN1C(=O)N(c2ccccc2)C(=O)C1CC(=O)Nc1ccc(F)cc1 (stereo unspecified)	62*	1	-3	-19	3	95	90
Cc1nnc(SCc2ccc(F)cc2)s1	89	-4	-8	-6	4	.	.
SMILES	Yeast superoxide	A3A deaminase	APOBEC3G inh	PfM18AAP inh	PfGluPho inh	CR mimetic CP	DHE fluor count
O=C(CSc1nnc(-c2ccc(O)cc2)n1Cc1ccco1)N1CCc2ccccc2C1	60*	-5	-8	-20	-11	92	92
CC1CCCCN1S(=O)(=O)c1ccc(C(=O)Nc2nnc(C3CC3)o2)cc1 (stereo unspecified)	91	2	-4	4	-13	97	102
CSc1ncc(Cl)c(C(=O)Nc2cccc(Cl)c2)n1	94	-3	-5	0	3	96	99
CCCN(C(=O)c1nc2nc(C)cc(C)n2n1)c1c(N)n(Cc2ccccc2)c(=O)[nH]c1=O	104	1	-5	.	10	.	.
O=c1[nH]c(C2CCN(S(=O)(=O)c3ccccc3C(F)(F)F)CC2)nc2c1nnn2Cc1cccc(F)c1	114	-2	2	-6	-9	.	.
O=C(CSc1ccc(-c2ccccn2)nn1)Nc1ccc(F)c(F)c1	99	-1	-4	15	18	137	115
CCOC(=O)c1ccc(NC(=O)Nc2ccn(C)n2)cc1	63*	5	-2	4	-3	103	96
Cc1cc(N)ccc1NC(=O)CN1CCCC1	64*	-4	6	7	4	91	92
CNC(=O)COc1ccc(Nc2nnc(-c3ccc(C)c(S(N)(=O)=O)c3)c3ccccc23)cc1	42*	-3	-4	2	13	101	92
OC(CN1CCCCC1)Cn1c2ccccc2c2ccccc21 (stereo unspecified)	46*	-4	-6	11	-4	95	102
O=[N+]([O-])/C=C/c1c(OCc2ccccc2)ccc2ccccc12	92	0	-8	13	.	.	.
Cc1ccc(-c2nc3ccccc3c(=O)n2O)cc1	59*	-3	-8	3	-17	92	111
COc1ccccc1C(CNC(=O)CN1C(=O)NC(C)(c2ccc3ccccc3c2)C1=O)N1CCCC1 (stereo unspecified)	.	.	.	.	-3	.	.
CN1CCc2cc3c(c4c2[C@H]1[C@H](O)c1ccccc1-4)OCO3	.	13	16	23	52	.	.
O=C(CC(=O)c1cc(Cl)ccc1O)c1ccccc1	93	-4	-1	7	-4	.	.
O=C(CN(c1ccc2c(c1)OCCO2)S(=O)(=O)c1ccccc1)NCc1ccc(Cl)cc1	62*	1	-3	0	-3	102	91
CCOC(=O)NC(=O)/C(C#N)=N/Nc1c(F)cccc1F	93	3	-1	-5	9	101	104
CC1CCCCC12NC(=O)N(CC(=O)N1CCN(S(=O)(=O)Cc3ccccc3)CC1)C2=O (stereo unspecified)	109	-7	-9	.	-2	.	.
CN(CC(O)Cn1c2ccccc2c2ccccc21)S(C)(=O)=O (stereo unspecified)	101	-4	-10	2	-7	101	97
COc1ccc(CCNC(=O)c2ccc(OCC(=O)N3CCOCC3)c(OC)c2)cc1OC	64*	-2	-6	1	-4	100	104
OCCN(CCO)CC(O)Cn1c2ccccc2c2ccccc21 (stereo unspecified)	124	-4	-8	-6	-3	91	99
Cc1ccc(-c2nnc(Nc3ccc4c(c3)OCO4)c3ccccc23)cc1S(N)(=O)=O	110	-2	-2	3	51	99	94
CC(=O)Nc1ccc(S(=O)(=O)N2CCCC2)cc1	101	0	7	2	-9	98	115

Screening results deposited in PubChem by several laboratories.
